Rows were chosen to be rich in hits. Some 12% of all compounds tested hit in one or more screens of this group.
L3MBTL1 inh: qHTS Assay for the Inhibitors of L3MBTL1. Lethal(3)malignant brain tumor-like protein 1 (Homo sapiens), Q9Y468. AlphaScreen L3MBTL1–H3K9me1 peptide binding. Potency, µM (doses to about 57.1 µM), for the others: at the top dose activity, negative = inhibition, usual class: inhibitors. actives 0.66% (n = 230,000). AID 485360, 2010; further: on the % scale 0 is the no-effect control and ±100 the full control effect; nearly all actives have a fitted effect of over 60% in size
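AlphaScreen assay: L3MBTL1 (50 nM final) was preincubated 30 min at room temperature with biotinylated H3(1-15)K9me1 peptide (75 nM final), then 30 min with library compounds; streptavidin donor and nickel chelate acceptor beads (10 ug/mL final) added, 30 min dark.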
G9a block: qHTS Assay for Inhibitors of Histone Lysine Methyltransferase G9a | G9a H3K9 monomethylation, AlphaScreen, 2 h | Potency, µM (highest dose often 102 µM), for inactives: top-dose activity, negative = inhibition, actives largely listed as inhibitors | actives 8.8% (n = 350,000) | Histone-lysine N-methyltransferase EHMT2 (Homo sapiens), Q96KQ7; further: on the % scale 0 is the no-effect control and ±100 the full control effect; nearly all actives have a fitted effect of over 75% in size
Target sequence (Q96KQ7 913-1193 limits assumed): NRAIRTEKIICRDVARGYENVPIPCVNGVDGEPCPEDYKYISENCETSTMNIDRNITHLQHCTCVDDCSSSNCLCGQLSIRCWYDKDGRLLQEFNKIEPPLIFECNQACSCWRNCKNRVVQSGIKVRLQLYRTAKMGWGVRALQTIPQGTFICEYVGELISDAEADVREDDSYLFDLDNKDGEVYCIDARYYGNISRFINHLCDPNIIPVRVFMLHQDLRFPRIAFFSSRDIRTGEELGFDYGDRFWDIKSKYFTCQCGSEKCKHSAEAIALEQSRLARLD
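Step 1: enzyme (final 20 nM) with compound, 15 min RT. Step 2: substrate peptide 500 nM and SAM 20 uM, 2 h RT. Step 3: anti-H3K9me1 antibody and AlphaScreen beads, 10 min, then plate read.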
Sfp PPTase inh: qHTS Assay for Inhibitors of Bacillus subtilis Sfp phosphopantetheinyl transferase (PPTase); 4'-phosphopantetheinyl transferase ffp (Bacillus subtilis), Q9F4F7; Biochemical Sfp PPTase activity, qHTS; Potency, µM, inactives show largest response in the series, negative = inhibition, hits mostly inhibitors; actives 3.5% (n = 310,000); AID 1490, 2009;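 further: the enzyme is Sfp with the accession as filed and its product quenches rhodamine fluorescence; 0% = enzyme reaction without inhibitor and -100% = no enzyme wells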
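With Hepes-Na pH 7.6 buffer containing 10 mM MgCl2, Sfp (15 nM) modified BHQ-2-YbbR (12.5 uM) using rhodamine-CoA (5 uM). Two reads 30 minutes apart at 525/598 nm yielded each well's rate.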
HP1b binding inh: HTS for Inhibitors of HP1-beta Chromodomain Interactions with Methylated Histone Tails; Chromobox protein homolog 1 (Homo sapiens), P83916; AlphaScreen HP1-beta / biotin-H3K9me3 peptide binding; Potency, µM (series often up to 114 µM), for the others: top-dose activity change, negative = inhibition, actives largely listed as inhibitors; actives 0.56% (n = 390,000); further: nearly all actives have a fitted effect of over 70% in size
Target sequence (P83916 whole entry, looked up): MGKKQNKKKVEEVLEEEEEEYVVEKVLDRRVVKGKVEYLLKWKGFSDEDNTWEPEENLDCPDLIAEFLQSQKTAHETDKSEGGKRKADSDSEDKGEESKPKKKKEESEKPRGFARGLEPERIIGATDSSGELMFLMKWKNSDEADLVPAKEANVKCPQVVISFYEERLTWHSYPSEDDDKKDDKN
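HP1-beta protein (50 nM final) preincubated 30 min at room temperature with biotinylated H3(1-18)K9me3 peptide (50 nM) in PBS pH 7.4, 0.01% Tween-20, then compound added for 30 min. AlphaScreen streptavidin donor/nickel chelate acceptor beads (10 ug/mL final), 30 min dark, luminescence read.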
BAZ2B inh: qHTS Assay for Inhibitors of BAZ2B | AID 504333, 2011 | Potency, µM (titrated, usually from 114 µM), for inactives: top-dose activity change, negative = inhibition, most hits filed as inhibitors | actives 4.4% (n = 360,000) | AlphaScreen BAZ2B-H3K14Ac peptide displacement; further: on the % scale 0 is the no-effect control and ±100 the full control effect; nearly all actives have a fitted effect of over 60% in size
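Protein-peptide AlphaScreen: BAZ2B 50 nM, b-H3K14Ac 50 nM, 1x PBS pH 7.4 + 0.01% Tween-20. Preincubation 30 min RT; cpd 30 min RT (top 110 uM); beads 20 min RT, light-protected.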
JMJD2A Tudor inh: qHTS Assay for Inhibitors of JMJD2A-Tudor Domain; Lysine-specific demethylase 4A (Homo sapiens), O75164; AlphaScreen JMJD2A-Tudor / H3K4me3 peptide binding; Potency, µM (highest dose often 114 µM), for the others: at the highest dose activity change, negative = inhibition, actives largely listed as inhibitors; actives 4.4% (n = 390,000); AID 504339, 2011; further: on the % scale 0 is the no-effect control and ±100 the full control effect; nearly all actives have a fitted effect of over 50% in size
* = called active by the depositor; ? = inconclusive; . = no result given; [ ] = remark or other dose. The call rests on the fitted dose curve; in most records, active means well fitted curve in the direction sought with a large enough effect; inconclusive means small, poorly fitted or top-dose-only effect, or another doubt; inactive means no such curve, though single readings can be large; an effect the other way counts as inactive or inconclusive. Potency means the concentration at half of the fitted maximal effect.

SMILES | L3MBTL1 inh | G9a block | Sfp PPTase inh | HP1b binding inh | BAZ2B inh | JMJD2A Tudor inh
O=Cc1ccc2ccc3cccnc3c2n1 | . | ? | -26% | 48% | ? | 63µM*
O=C(Cc1ccccc1)Nc1ccc(N2CCCC2)cc1 | . | 8.9µM* | ? | -6% | ? | ?
Cc1oc(-c2ccc3c(c2)OCCO3)cc1C(=O)NC(Cc1ccccc1)C(=O)O (stereo not given) | -10% | 35µM* | 22µM* | 20% | ? | -15%
CCNc1nc(NCC)nc(N(CC)C(N)=S)n1 | -15% | 1.8µM* | -30% | -4% | -24% | -10%
CC(C)(C)C(=O)N1CCN(c2ccc(NC(=O)c3ccc([N+](=O)[O-])o3)cc2)CC1 | . | -16%[59 µM] | 12% | 10% | -8% | -17%
Cc1ccc(NC(=O)COC(=O)c2nn(C)cc2Cl)cc1 | . | 4% | 17% | -13% | -6% | -15%
Cc1cc(-c2n[nH]c(=S)o2)c(C)n1-c1ccccc1 | -16% | 4µM* | 6% | -12% | ? | ?
O=C(O)c1ccc(-c2ccccc2C(F)(F)F)o1 | . | 18%[59 µM] | 14% | 1% | ? | -14%
CC(C)(C)OC(=O)N1CCC[C@H]1c1nnc(SCc2ccccc2F)o1 | 3% | 50µM* | 6% | 53% | 4% | 3%
Cc1c(Cl)c(C(=O)NNC(=S)Nc2ccc(F)cc2)nn1C | 4% | . | 13% | 35% | 13% | -9%
Cc1oc(-c2cc(F)ccc2F)nc1CN1CCN(c2cnccn2)CC1 | -8% | . | -7% | 26% | 71µM* | -20%
Cc1cc(C)cc(NC(=S)N(Cc2ccc(Br)cc2)Cc2ccc(C(=O)O)cc2)c1 | . | ? | -8% | 20% | -11% | -31%
COc1ccc(NS(=O)(=O)c2ccc3c(c2)CCC(=O)N3)cc1 | . | . | . | . | . | -13%
Cc1c(C=O)c(Cl)n(C)c(=O)c1C#N | -27% | 40µM* | ? | 12% | 56µM* | 79µM*
COc1cc(/C=N/n2c(C3CCCCC3)n[nH]c2=S)ccc1O | . | 3.5µM* | ? | ? | -14% | 11µM*
CCN(CC)C(=O)CSc1nnc(-c2ccccc2)o1 | . | 79µM* | 20% | 26% | 12% | -4%
CCn1c(C)cc2c(c1=O)C(c1ccncc1)C(C#N)=C(N)O2 (stereo not given) | 3% | 40µM* | 3% | 33% | 6% | 2%
C#CCOCCOCCOCCNc1nc(N2CCN(C(=O)[C@H]([C@@H](C)CC)n3cc(CCCN=C(N)N)nn3)CC2)nc(N2CCN(C(=O)[C@H](CCCCN)n3cc(CCC(=O)O)nn3)CC2)n1 | 4% | 50µM* | 3% | 57% | -36% | -14%
CN(Cc1ccccc1)Cc1ccccc1 | . | -2%[12.7 µM] | 24% | . | . | .
COCCNC(=O)C(c1ccc(C)cc1)N(C(=O)CCC(=O)Nc1ccccn1)c1ccc(C)cc1 (stereo not given) | . | 28%[59 µM] | 26% | 41% | 1% | -5%
Cc1cc2c(c(=O)o1)C1O[C@](c3ccsc3)(Cc3cc(C#N)ccc31)O2 | . | 7%[2.33 µM] | -3% | . | ? | .
CCCC(NC(=O)Cc1c(C)c2c(cc(C)c3c(C)coc32)oc1=O)C(=O)O (stereo not given) | . | 4% | 6% | 48% | -1% | -16%
O=C(CSc1nnc(CNc2ccc(F)cc2)o1)N1c2ccccc2Sc2ccccc21 | -25% | -14% | 16% | 14% | ? | -28%
